Assay outcomes: PubChem, several laboratories
ADAM17 inh – inhibitors of human ADAM17; 0.83% of 370,000 active; P78536; recombinant ADAM17, EDANS/DABCYL FRET peptide cleavage; inhibition, % at 6.95 µM;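 active means inhibition above the mean of compounds lying between control limits plus 3 SD, set per campaign, cut at about 8.5% in these data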;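 further: 0% = DMSO-only wells as the low control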
NPR2 activator – GC-B (human) receptor activation | P20594 | HEK293-GC-B cells, CNP EC30, cGMP TR-FRET; 0% at EC30 CNP, 100% saturating CNP | activation, % at 10 µM | 0.11% of 370,000 active;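 active means activation at 10 µM reaching about 35% in either raw or pattern-adjusted values, limit read from the data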
proKLK7 act – proKLK7 (human) activation, primary screen. 0.9% of 370,000 active. AID 652039. purified proKLK7, EDANS-DABCYL substrate fluorescence; 100% is mature enzyme control, 0% vehicle. P49862. activation, % at 7 µM;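 active means activation above the mean of all tested compounds plus 3 SD, computed per campaign excluding outliers beyond control limits, cut at about 13% in these data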
NPR1 activator – GC-A (human) enzyme activation. HEK293 GC-A cells, cGMP TR-FRET, EC30 ANP; 0% at EC30 ANP, 100% saturating ANP. activation, % at 10 µM. 0.14% of 370,000 active. AID 1671463; in the data active means activation above about 40%
Target sequence (P16066 whole entry, looked up): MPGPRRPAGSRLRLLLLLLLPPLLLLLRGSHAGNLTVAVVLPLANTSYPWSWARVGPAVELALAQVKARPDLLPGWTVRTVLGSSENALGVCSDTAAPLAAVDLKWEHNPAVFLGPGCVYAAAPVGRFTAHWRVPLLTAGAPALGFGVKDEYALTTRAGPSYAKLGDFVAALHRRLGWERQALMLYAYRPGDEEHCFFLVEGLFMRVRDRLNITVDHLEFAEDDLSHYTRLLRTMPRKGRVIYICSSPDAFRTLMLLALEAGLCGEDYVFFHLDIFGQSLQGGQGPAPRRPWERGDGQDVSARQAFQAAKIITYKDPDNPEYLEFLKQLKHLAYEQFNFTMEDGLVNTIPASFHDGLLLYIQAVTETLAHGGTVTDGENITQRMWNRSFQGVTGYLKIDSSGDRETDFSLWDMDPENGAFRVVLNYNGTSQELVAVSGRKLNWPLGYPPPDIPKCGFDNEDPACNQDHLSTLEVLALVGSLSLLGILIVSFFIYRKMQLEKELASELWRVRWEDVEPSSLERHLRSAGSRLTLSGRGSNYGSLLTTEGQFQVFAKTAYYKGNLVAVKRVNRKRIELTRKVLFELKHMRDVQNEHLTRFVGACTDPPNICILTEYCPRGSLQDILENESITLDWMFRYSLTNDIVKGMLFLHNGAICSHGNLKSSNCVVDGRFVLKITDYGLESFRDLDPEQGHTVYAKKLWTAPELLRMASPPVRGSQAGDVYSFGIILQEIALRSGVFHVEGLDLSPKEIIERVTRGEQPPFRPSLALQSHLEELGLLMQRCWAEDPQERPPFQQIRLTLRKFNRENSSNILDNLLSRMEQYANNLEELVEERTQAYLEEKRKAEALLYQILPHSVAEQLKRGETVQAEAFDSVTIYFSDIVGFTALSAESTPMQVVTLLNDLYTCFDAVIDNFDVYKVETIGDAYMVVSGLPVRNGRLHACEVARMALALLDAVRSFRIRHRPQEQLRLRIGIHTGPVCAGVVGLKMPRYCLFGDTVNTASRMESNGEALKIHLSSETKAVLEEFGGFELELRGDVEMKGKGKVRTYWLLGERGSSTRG
ADAM10 inh – inhibitors of human ADAM10 | 0.62% of 370,000 active | O14672 | inhibition, % at 7 µM | recombinant ADAM10, EDANS/DABCYL FRET peptide cleavage, 3 h;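 active means inhibition above a per-campaign cutoff equal to the mean of compounds falling between control-based bounds plus 3 SD, cut at about 20% in these data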;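 further: 0% = DMSO wells while the 100% control is not disclosed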
proKLK7 act conf – proKLK7 activation, confirmation; purified proKLK7, EDANS-DABCYL substrate fluorescence; scaled: vehicle 0, mature enzyme 100; shares compounds with proKLK7 act; AID 686949; 68% of 3,200 active; activation, % at 7 µM;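 active means activation, as change over the incubation, above the mean of all tested compounds plus 3 SD, cut at about 13% in these data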
EDANS-DABCYL int – counter-screen for kallikrein-7 activators: EDANS-DABCYL optical interference; shares compounds with proKLK7 act; EDANS-DABCYL substrate fluorescence interference, no enzyme, 4 h; solvent 0%, active enzyme control 100%; activation, % at 7 µM; 80% of 3,200 active; AID 686952;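 active means activation above the all-compound mean plus 3 SD, ignoring values outside control-based bounds, cut at about 4.8% in these data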;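 further: value is the 4 h activation minus the activation read at time zero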
An asterisk follows results filed as active; i = inactive; . = no result given. Hits are enriched below; roughly 2.2% of the tested compounds scored in any of these assays.

SMILES | ADAM17 inh | NPR2 activator | proKLK7 act | NPR1 activator | ADAM10 inh | proKLK7 act conf | EDANS-DABCYL int
C=CCN1C(=O)[C@@H](CC(=O)NCc2cccc3ccccc23)[C@]2(C(=O)OC)CCCCC=C12 | -1.4 | -8.0 | 0.1 | -0.1 | -7.3 | . | .
C[C@H](CO)N1C[C@H](C)[C@@H](CN(C)Cc2ccc(C(=O)O)cc2)OCCCC[C@H](C)Oc2ccc(NC(=O)CCC(F)(F)F)cc2C1=O | -2.9 | -1.8 | 0.1 | 2.7 | -4.6 | . | .
Cc1ccc(C2C3=C(CC(C)(C)CC3=O)Nc3onc(C)c32)cc1 (configuration not stated) | -223.4 | -1.1 | 14.7* | -4.6 | i | -3.0 | -7.7
CC1(C)CC(=O)C2=C(C1)OC(N)=C(C#N)C2c1cc2c(cc1[N+](=O)[O-])OCO2 (configuration not stated) | -66.8 | -8.2 | 107.7* | -15.3 | -231.7 | 65.5* | 66.4*
COc1ccc(N2CCN(CC(=O)c3ccccc3)CC2)cc1 | -4.3 | 3.3 | 0.2 | 2.0 | -5.4 | . | .
CCCCNC(=O)NCCCN1CCN(c2ccc(F)cc2)CC1 | 3.5 | 2.2 | -0.1 | 2.7 | 1.4 | . | .
CC[C@H]1C=C[C@@H](C(=O)NS(=O)(=O)c2ccc(C)cc2)N(C(C)=O)C1 | -5.2 | 7.6 | 0.0 | 2.6 | -23.6 | . | .
C[C@@H](CO)N(Cc1cn(Cc2ccccc2)nn1)S(=O)(=O)c1ccccc1Br | -4.5 | -1.0 | 0.7 | 1.7 | -10.6 | . | .
CCC(=O)N1c2ccccc2NC2=C(C(=O)CCC2)C1c1ccccc1 (configuration not stated) | -2.0 | -2.5 | 0.7 | -2.8 | -6.2 | . | .
O=c1cc(CSc2ccc(Cl)cc2)[nH]c2[nH]n(-c3ccccc3)c(=O)c12 | 1.8 | 10.1 | -0.4 | 0.0 | 8.9 | . | .
COc1ccccc1N/N=C/c1c(CO)cnc(C)c1O | -155.0 | -6.6 | 20.6* | -6.5 | -475.3 | 34.4* | 39.0*
CN(C)c1ccc2nc3ccc(=O)cc-3sc2c1 | -15.6 | -32.6 | 54.3* | -114.2 | -55.6 | 142.5* | 132.7*
COc1ccc2c(c1)c1ncn(CCN3CCCCC3)c(=O)c1n2C | -287.4 | 5.6 | 16.7* | 4.7 | i | 1.3 | -0.4
COc1ccc(NC(=O)CSc2nnc(-c3cccs3)o2)cc1Cl | 1.6 | -1.6 | -3.6 | -1.5 | -4.0 | . | .
O=C(Nc1ccc2c(c1)OCO2)OC1CCC12CCCCC2 (configuration not stated) | 4.2 | -1.8 | 0.2 | 2.3 | 7.2 | . | .
Cc1cccn2c(=O)c(C=O)c(N3CCCCC3)nc12 | 6.0 | 5.3 | -0.1 | 3.4 | 7.8 | . | .
c1ccc(Nc2c(-c3ccco3)nc3ccccn23)cc1 | -435.9 | 4.5 | 15.5* | 8.4 | i | 67.6* | 71.6*
CCc1c(C)c2ccc(OCC(=O)OC)cc2oc1=O | -147.6 | -0.7 | 20.5* | 0.0 | -477.1 | 21.6* | 21.4*
c1ccc(-c2ccc(-c3ccccn3)s2)nc1 | i | -4.0 | 15.2* | -1.6 | i | -18.6 | -7.0
COC(=O)[C@]12C[C@H](CC(=O)NCCCN3CCCC3=O)C(=O)N(Cc3ccc(Cl)cc3Cl)C1=C[C@H](C(C)C)O[C@@H]2C1CC1 | -1.4 | -10.0 | 0.9 | -16.3 | 3.8 | . | .
O=C(Nc1ccc(Nc2ccccc2)cc1)c1c(Cl)cccc1Cl | 3.3 | -1.0 | 0.1 | 1.0 | 12.2 | . | .
CNC(=S)N/N=C/c1c(C(=O)OC)cnn1-c1ccc(Cl)cc1 | -1.4 | 3.1 | . | 5.3 | -3.2 | . | .
COc1ccc(-c2[nH]nc3oc(=O)cc(C)c23)cc1 | -186.5 | -0.9 | 12.9* | -3.8 | i | 14.8* | 21.3*
CCOC(=O)c1cc(C)[nH]c(=O)c1C#N | i | 0.3 | 42.4* | 4.1 | i | 65.5* | 74.4*
C#CCCCN([C@H](C(=O)OC)C(C)C)S(=O)(=O)c1ccccc1Br | 7.8 | -7.3 | 0.9 | -7.9 | 5.4 | . | .
SMILES | ADAM17 inh | NPR2 activator | proKLK7 act | NPR1 activator | ADAM10 inh | proKLK7 act conf | EDANS-DABCYL int
CCCCCCCCN1C(=O)[C@@H](CC(=O)NCc2cccc(C(F)(F)F)c2)C[C@@]2(C(=O)OC)C1=C[C@H](C(C)C)O[C@@H]2C1CC1 | -1.1 | -1.5 | 0.1 | -0.2 | -0.1 | . | .
COc1ccc(Br)cc1S(=O)(=O)NCCN1CCOCC1 | 4.9 | 3.5 | 41.5* | 0.8 | 9.6 | -0.1 | 0.1
CC(C)C[C@@H]1NC(=O)[C@H]2C[C@@]3(C)c4ccccc4N[C@H]3N2C1=O | -6.1 | 5.5 | 0.0 | 2.0 | -11.1 | . | .
COc1ccc(-n2c(SCc3nc4ccccc4[nH]3)nc3ccccc3c2=O)cc1 | 0.4 | 9.6 | -0.6 | 0.9 | -6.4 | . | .
CCN(CC)CCCNC(=O)C1CCN(C(=O)c2oc3cc4sc(N(C)C)nc4cc3c2C)CC1 | -52.1 | -2.0 | 13.3* | 1.4 | -149.1 | 11.6 | 9.0*
COc1ccc2cc3cc(C(=O)NCCCN4CCOCC4)oc3nc2c1 | i | 0.8 | 48.5* | 4.2 | i | 63.9* | 68.9*
Nc1ncc(-c2ccc(F)cc2)nc1N1CCN(CCO)CC1 | -200.6 | 3.2 | 24.0* | -1.0 | i | 8.0 | 11.4*
COc1cc2c[n+](C)c3c4ccccc4ccc3c2cc1OC | -330.1 | -2.0 | 26.2* | 17.0 | i | 10.5 | 16.0*
CNc1oc(-c2cccs2)nc1C#N | i | 3.2 | -19.1 | 5.3 | i | . | .
NC(=O)c1ccccc1N=Cc1ccccn1 | -125.3 | 3.1 | 3.4 | -0.4 | i | . | .
COc1ccc(/C=C/C(=O)c2ccccc2)cc1COc1ccccc1F | -0.8 | 2.5 | 263.4* | -2.3 | 0.1 | -17.0 | 80.2*
O=C1c2ccccc2/C(=C\c2ccc(O[C@@H]3CCCCO3)cc2)N1c1ccccc1 | -46.4 | -20.2 | 100.4* | -5.1 | -176.0 | 3.6 | 15.1*
C=C(C)[C@H]1CC=C(C)/C(=N/NC(=O)CNc2ccccc2OC)C1 | 2.0 | 7.8 | -1.0 | 4.5 | 10.9 | . | .
Brc1ccc(-c2csc(N3CCNCC3)n2)cc1 | 0.8 | -29.2 | . | -30.5 | 3.7 | . | .
O=C(Nc1nccs1)c1cc(N2CCOCC2)nc2ccccc12 | -16.2 | -0.6 | 18.2* | 6.4 | -27.4 | 14.3* | 12.4*
Cc1ccc(-c2cc(C(=O)O)c3cc(Br)ccc3n2)s1 | -207.9 | -1.2 | 13.7* | -3.0 | i | 22.0* | 26.4*
O=C(c1ccc(Cn2c(=S)[nH]c3ccc(N4CCOCC4)cc3c2=O)cc1)N1CCC(N2CCCCC2)CC1 | -24.7 | 1.6 | 27.6* | 1.1 | -70.3 | -34.4 | -40.8
CN(C)CCNc1ccc2ncn3c4ccc(O)cc4c(=O)c1c23 | -3.5 | -26.7 | 71.9* | -13.6 | -12.8 | 56.8* | 49.9*
CNc1ccc2ncc(-c3cccc(C(=O)N(C)C)c3)n2n1 | i | -6.0 | 41.9* | 3.4 | i | 39.6* | 41.8*
CCOc1ccc(-c2cc(C)n3nc(C(N)=O)cc3n2)cc1 | -242.4 | -2.3 | 30.2* | 6.5 | i | 49.5* | 55.5*
COc1ccc(S[C@]2(C(=O)N3CCOCC3)CC(=O)N(C(=O)C3CC3)[C@@H]2c2ccc(OC)cc2)cc1 | 0.4 | 2.4 | 0.1 | -4.7 | -0.2 | . | .
CCN(CC)CCNC(=O)c1ccc(NC(=O)c2cc(-c3ccco3)nc3ccccc23)cc1 | -147.7 | 2.9 | 31.0* | -0.1 | -405.9 | -34.1 | -21.2
